Results from the supplement of paper PMC8975748.
Structures can show the parent of a compound that is named as a salt.

System: Saccharomyces cerevisiae BY4741 SeMeCo community
Experiment: z-score of subpopulation abundance vs DMSO median, subpopulation auxotrophic for LM; higher = larger share of this subpopulation than in DMSO controls
Conditions: 10 µM; 24 h; SM minimal medium; subpopulation (auxotrophy): LM
Outline: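 A community of Saccharomyces cerevisiae BY4741 was built from four plasmids that each restored one auxotrophy and encoded a distinct fluorescent protein. Pre-grown overnight to OD600 1.0 and diluted to 0.3, it was dispensed at 70 µl into 384-well plates acoustically predosed with library drugs for a final 10 µM, and grown 24 h in minimal SM medium. Cells were then paraformaldehyde-fixed and imaged by automated confocal microscopy. Thresholds and autofluorescence correction came from single-auxotroph fluorescent strains, and each subpopulation's abundance was scored as a z-score relative to the vehicle-well median.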

SMILES	z-score of subpopulation abundance
CN[C@@H]1[C@H](O[C@H]2[C@H](O[C@H]3[C@H](O)[C@@H](O)[C@H](NC(=N)N)[C@@H](O)[C@@H]3NC(=N)N)O[C@@H](C)[C@]2(O)CO)O[C@@H](CO)[C@H](O)[C@H]1O [Dihydrostreptomycin sulfate]	-0.32
C=CCc1ccc(O)c(-c2ccc(O)c(CC=C)c2)c1 [Honokiol]	-0.63
COCCCN1CCC(NC(=O)c2cc(Cl)c(N)c3c2OCC3)CC1 [Prucalopride]	-0.04
COCC(=O)Nc1cc(Sc2ccccc2)ccc1N=C(NC(=O)OC)NC(=O)OC [Febantel]	0.89
Cc1ccsc1/C=C/C1=NCCCN1C [Morantel tartrate]	-0.48
CCn1cc(C(=O)O)c(=O)c2cc(F)c(N3CCNCC3)cc21 [Norfloxacin]	0.65
COC(=O)C1=C(C)NC(C)=C(C(=O)OC2CCCN(Cc3ccccc3)C2)C1c1cccc([N+](=O)[O-])c1 (centres undefined) [Benidipine HCl]	1.8
CC1=C[C@H]2C(=O)O[C@H]3C[C@@H](C/C=C(\C)C[C@@H](C)/C=C/C=C4\CO[C@H](/C1=N\O)[C@@]42O)O[C@@]1(CC[C@H](C)[C@@H](C)O1)C3.CC[C@H]1O[C@]2(CC[C@@H]1C)C[C@@H]1C[C@@H](C/C=C(\C)C[C@@H](C)/C=C/C=C3\CO[C@@H]4/C(=N\O)C(C)=C[C@@H](C(=O)O1)[C@]34O)O2 [Milbemycin Oxime]	-0.44
CC1=Nc2ccc(Cl)cc2S(=O)(=O)N1 [Diazoxide]	-1.03
O=C(O)c1cc(O)c2c(c1)[C@H]([C@H]1c3cc(C(=O)O)cc(O)c3C(=O)c3c(O[C@@H]4O[C@H](CO)[C@@H](O)[C@H](O)[C@H]4O)cccc31)c1cccc(O[C@@H]3O[C@H](CO)[C@@H](O)[C@H](O)[C@H]3O)c1C2=O [Sennoside A]	-0.8
CO/N=C(\C(=O)N[C@@H]1C(=O)N2C(C(=O)OC(C)OC(C)=O)=C(COC(N)=O)CS[C@H]12)c1ccco1 (some centres undefined) [Cefuroxime axetil]	-1.34
CNCCCN1c2ccccc2CCc2ccccc21 [Desipramine Hydrochloride]	0.26
CCCCCOc1ccccc1/C(=C\SC)n1ccnc1 [Neticonazole Hydrochloride]	-1.01
CCC(C)n1ncn(-c2ccc(N3CCN(c4ccc(OCC5COC(Cn6cncn6)(c6ccc(Cl)cc6Cl)O5)cc4)CC3)cc2)c1=O (centres undefined) [Itraconazole]	1.85
C=CCN1CCCC1CNC(=O)c1cc2nn[nH]c2cc1OC (centres undefined) [Alizapride HCl]	-0.39
CO/N=C(\C(=O)N[C@@H]1C(=O)N2C(C(=O)O)=C(CSc3nc(C)c(CC(=O)O)s3)CS[C@H]12)c1csc(N)n1 [Cefodizime Sodium]	-1.04
C[C@H](NCc1ccc(OCc2cccc(F)c2)cc1)C(N)=O [Safinamide Mesylate]	0.94
Cc1ccnc(NS(=O)(=O)c2ccc(N)cc2)n1 [Sulfamerazine]	0.88
C=C[C@H]1CN2CC[C@H]1C[C@@H]2[C@@H](O)c1ccnc2ccc(OC)cc12 [Quinidine sulfate]	2.28
O=C(Nc1ccc(Oc2ccc(Cl)cc2)c(Cl)c1)c1cc(I)cc(I)c1O [Rafoxanide]	0.2
COC(=O)Nc1nc2cc(C(=O)c3ccccc3)ccc2[nH]1 [Mebendazole]	1.32
Nc1nc(N)c2nc(-c3ccccc3)c(N)nc2n1 [Triamterene]	5.63
CC(=O)N1CCN(c2ccc(OCC3COC(Cn4ccnc4)(c4ccc(Cl)cc4Cl)O3)cc2)CC1 (centres undefined) [Ketoconazole]	-0.27
Cc1onc(-c2ccccc2)c1C(=O)N[C@@H]1C(=O)N2[C@@H]1SC(C)(C)[C@@H]2C(=O)O [Oxacillin sodium monohydrate]	0.23
CC[C@H]1OC(=O)[C@H](C)[C@@H](O[C@H]2C[C@@](C)(OC)[C@@H](O)[C@H](C)O2)[C@H](C)[C@@H](O[C@@H]2O[C@H](C)C[C@H](N(C)C)[C@H]2O)[C@](C)(O)C[C@@H](C)C(=O)[C@H](C)[C@@H](O)[C@]1(C)O [Erythromycin thiocyanate]	0.36
CNS(=O)(=O)CCc1ccc2[nH]cc(C3CCN(C)CC3)c2c1 [Naratriptan HCl]	0.06
CC1CCc2c(N3CCC(O)CC3)c(F)cc3c(=O)c(C(=O)O)cn1c23 (centres undefined) [Nadifloxacin]	0.06
Oc1ccc(Cl)c2cccnc12 [Cloxiquine]	8.36
CCN(CC)CC#CCOC(=O)C(O)(c1ccccc1)C1CCCCC1 (centres undefined) [Oxybutynin chloride]	-0.32
